Data reported in PubChem BioAssay (NCI).
About 83,000 compounds went through this panel and 20% of them were active in at least one assay; those are over-represented in the sample as a whole.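 Plates (96-well) were seeded with cells, treated with compound at one concentration, and incubated for 48 hours before percent growth was determined.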 Values without a mark were called inactive. Calls of active or inactive are those of the source. The calls were made as follows: active = growth percent below 10; inactive = the rest.

How the values were obtained:
Assay in all cases: NCI-60 one-dose screen, 48 h (100 = growth as untreated, 0 = no growth, -100 = all killed)
Details in all cases: 10 µM unless noted
[1] = tested on: NCI-H23 lung
[2] = tested on: NCI-H226 lung
[3] = tested on: NCI-H322M lung
[4] = tested on: HOP-62 NSCLC
[5] = tested on: NCI-H460 lung
[6] = tested on: HOP-92 NSCLC
[7] = tested on: NCI-H522 lung
[8] = tested on: A549/ATCC NSCLC
[9] = tested on: 786-0 renal
[10] = tested on: COLO 205 colon
[11] = tested on: DU-145 prostate
[12] = tested on: K-562 leukemia
[13] = tested on: MALME-3M melanoma
[14] = tested on: MDA-MB-231 breast
[15] = tested on: RXF 393 renal
[16] = tested on: SF-268 CNS
[17] = tested on: SF-295 CNS
[18] = tested on: SF-539 CNS
[19] = tested on: UACC-257 melanoma
[20] = tested on: M14 melanoma

Compound	growth [1]	growth [2]	growth [3]	growth [4]	growth [5]	growth [6]	growth [7]	growth [8]	growth [9]	growth [10]	growth [11]	growth [12]	growth [13]	growth [14]	growth [15]	growth [16]	growth [17]	growth [18]	growth [19]	growth [20]
c1cc2ccc1CNCCN1CCNCc3ccc(cc3)Oc3ccc(cc3)CNCCN(CCNCc3ccc(cc3)O2)CCNCc2ccc(cc2)Oc2ccc(cc2)CNCC1	-79.3% (active)	-56.6% (active)	-28.5% (active)	-78.2% (active)	-66.3% (active)	-92.2% (active)	-84.3% (active)	-79.1% (active)	66.2%	-86.8% (active)	-88.6% (active)	-23.7% (active)	-5.04% (active)	-87% (active)	-30.8% (active)	-88% (active)	6.02% (active)	-89.2% (active)	37.5%	94.8%
CC(C)=CCC[C@](C)(O)[C@H]1CC[C@]2(C)[C@@H]1CC[C@@H]1[C@@]3(C)CC/C(=N/O)C(C)(C)[C@@H]3CC[C@]12C	-56.9% [100 µM] (active)	11.3% [100 µM]	-1.07% [100 µM] (active)	-50.9% [100 µM] (active)	-7.45% [100 µM] (active)	-62% [100 µM] (active)	-28.9% [100 µM] (active)	-70.4% [100 µM] (active)	-21.1% [100 µM] (active)	-43.5% [100 µM] (active)	-15.4% [100 µM] (active)	10.9% [100 µM]	-69.7% [100 µM] (active)	-34.2% [100 µM] (active)	-32.5% [100 µM] (active)	11.5% [100 µM]	-66.5% [100 µM] (active)	-53.9% [100 µM] (active)	19.8% [100 µM]	-13.6% [100 µM] (active)
CCOC(=O)CC(c1ccccc1)C(C#N)c1ccccc1 (stereo not given)	102%	95.4%	108%	96.2%	105%	90.9%	95.9%	99.3%	98.7%	100%	104%	108%	90.9%	106%	87.5%	99.4%	110%	109%	94.2%	91.8%
CCCOc1ccc(-c2nc(-c3ccc(N)cc3)cs2)cc1	96.8%	111%	103%	107%	98%	94.4%	89.3%	93.5%	87.1%	143%	133%	85.3%	116%	99%	99.5%	133%	89.3%	103%	111%	111%
CCOC(=O)COc1c(C)cc(SSc2cc(C)c(OCC(=O)OCC)c(C)c2)cc1C	103%	111%	105%	109%	102%	76.8%	73.8%	80.2%	114%	111%	108%	96.2%	110%	107%	126%	99%	105%	112%	80.8%	103%
O=C(CSc1nccc(Nc2ccc(S(=O)(=O)Nc3ccccn3)cc2)n1)c1ccc(Cl)cc1	80.3%	89%	104%	83.5%	104%	92.8%	75.4%	105%	102%	110%	103%	86.6%	112%	85.8%	106%	95.1%	98.2%	95.3%	91.3%	107%
CCN(CC)c1ccc(/C=C/c2ccc3cc(C)ccc3[n+]2CC)cc1	-1.98% (active)	21.4%	35.9%	4.01% (active)	-48.4% (active)	-17.5% (active)	-27.7% (active)	8.77% (active)	16.2%	-21.7% (active)	20.1%	6.51% (active)	-2.01% (active)	21.3%	11.8%	27.7%	-22% (active)	11.5%	-19% (active)	2.07% (active)
COc1ccc(C(=O)CCC(=O)O)cc1	89.4%	93.3%	97.3%	104%	101%	105%	102%	93.2%	103%	101%	99.7%	49.1%	87%	80.4%	109%	95.6%	95%	98.7%	80.2%	95.3%
CCn1cc(-c2ccnc(NCCNS(=O)(=O)c3cccc4ccccc34)c2)c(-c2cccc(O)c2)n1	100%	94.2%	98.9%	113%	102%	79.8%	105%	103%	92.3%	112%	97.9%	75.7%	109%	108%	92.9%	94.7%	101%	104%	109%	103%
Cc1ccc(NC(=O)N[C@@H](Cc2cc(F)cc(F)c2)C(=O)N[C@@H]2C(=O)N3CCC[C@H]3C(=O)N3CCCC[C@H]3C(=O)N[C@@H](C)C(=O)N3C[C@H](C)C[C@H]3C(=O)O[C@H]2C)cc1	33.5%	28.5%	62.8%	30.1%	25.6%	29.8%	31.8%	23.1%	28.2%	7.51% (active)	28.8%	14.3%	35%	4.01% (active)	28.8%	28.8%	18.5%	48.6%	18%	34%
CSc1cccc([N+](=O)[O-])c1	109%	104%	102%	105%	114%	106%	84%	101%	101%	107%	110%	96.6%	103%	101%	99%	110%	106%	96.2%	103%	102%
COc1ccc2c(c1)c(-c1noc(-c3cn(C)c4ncc(F)cc34)n1)cn2C	75.4%	108%	57%	55.7%	18.5%	69.9%	79%	21.5%	50.8%	88.3%	82.4%	84.7%	77.5%	62.2%	73.7%	79.7%	62.6%	84.6%	94.4%	91.9%
COc1ccc(NC(=O)Nc2ccc(-c3cccnc3)cc2N2CCC(CO)CC2)cc1	27.1%	86.8%	59.1%	54%	60.1%	78.1%	25.2%	41%	30.8%	70%	55.3%	24.8%	67.2%	34.2%	13.1%	52.5%	32%	15.1%	46.6%	63.3%
Cn1cc(-c2noc(C(=O)c3cn(C)c4ncc(Br)cc34)n2)c2ccccc21	97.7%	99.3%	91%	102%	99.8%	37.6%	91.6%	99.3%	91.3%	107%	100%	102%	80.5%	79.1%	104%	94.6%	101%	87.1%	96.7%	99.4%
C1=C[C@H]2O[C@@H]1c1ccc3[nH]ccc3c12	96%	101%	110%	96.6%	102%	120%	41.7%	89.4%	106%	110%	116%	53.3%	102%	93.4%	92.5%	104%	103%	107%	91.6%	86.3%
O=C(Nc1ccc(Nc2ccncc2)cc1)c1ccc([N+](=O)[O-])cc1	81%	91.1%	90.4%	61.7%	77.5%	51.1%	52.6%	72.4%	56.7%	-50.3% (active)	68.7%	19.5%	59.1%	93.5%	91.6%	91.9%	79.6%	88.8%	96.9%	65.1%
Cc1cccc(C[C@H](NC(=O)Nc2ccc(Cl)cc2F)C(=O)N[C@@H]2C(=O)N3C[C@H](OC(=O)CCN(C)C)C[C@H]3C(=O)N3CCCC[C@H]3C(=O)N[C@@H](C)C(=O)N3C[C@H](C)C[C@H]3C(=O)O[C@H]2C)c1	34.4%	28%	59.2%	35%	13.6%	19.1%	24.6%	25.4%	22.5%	9.51% (active)	23.7%	15.8%	27.1%	1.21% (active)	18.7%	24.8%	7.95% (active)	35.6%	16.3%	16.5%
OC(c1ccc(Cl)cc1)(c1ccc(Cl)cc1)C(O)(c1ccc(Cl)cc1)c1ccc(Cl)cc1	53.1%	54.6%	46.4%	65.1%	26.6%	24.7%	41.6%	44.9%	31.9%	45%	61.3%	32.4%	70.9%	39.8%	16.2%	38.9%	-2.57% (active)	87.2%	64.7%	35.6%
CC/C=C(\C)C(CCC)(CN=O)C(=O)OCC (stereo not given)	99.7%	109%	107%	93%	114%	102%	92.8%	85.8%	104%	104%	111%	114%	105%	94.8%	123%	105%	112%	98.9%	85.8%	99.3%
O=C(N/N=C\c1cc(Cl)ccc1O)N/N=C/c1cc(Cl)ccc1O	45.7%	73%	74.7%	54%	16.1%	21%	14%	26.2%	78%	46.3%	87.4%	18.4%	74.1%	48.3%	85%	57.9%	25.5%	39.3%	65.5%	50.4%
Cc1ccc(Cn2c(O)c(N=NC(=O)c3ccc(S(N)(=O)=O)cc3)c3ccccc32)cc1	101%	93.9%	99.1%	106%	104%	106%	97.3%	93.8%	105%	115%	107%	99.2%	97.1%	97.2%	91.2%	98.6%	101%	108%	98%	112%
CCOC(=O)c1sc2nc(-c3cc(OC)c(OC)c(OC)c3)nc(N3CCOCC3)c2c1C	27.6%	44.7%	48.2%	77.1%	17.5%	-15% (active)	12.1%	28.9%	51.8%	26.5%	48.3%	24.2%	9.78% (active)	44.9%	32.3%	40.1%	40.3%	50.4%	51.7%	38.4%
COc1cc(NCc2ccccc2O)c2ncccc2c1	97.7%	104%	90.7%	83.5%	97.3%	81.1%	88.3%	110%	69.5%	96.9%	112%	97.3%	92.9%	91.3%	100%	110%	129%	86%	109%	94.4%
O=C(Nc1ccc(Cl)c(C(F)(F)F)c1)Nc1ccc(-c2cccnc2)cc1N1CCC(CO)CC1	38.4%	53.4%	54.8%	47.5%	18.5%	34.5%	20.2%	22.2%	15.6%	-26.6% (active)	53.2%	15.1%	43.1%	-17.5% (active)	26.2%	47.6%	17.8%	18.9%	40.2%	24.1%
Cc1cc2c(C(C)C)c(O)c(O)c(C=NCc3ccoc3)c2c(O)c1-c1c(C)cc2c(C(C)C)c(O)c(O)c(C=NCc3ccco3)c2c1O	23.5%	72%	44.5%	53.3%	25.5%	21%	35.4%	26.3%	62.3%	10.6%	49.1%	9.26% (active)	66.4%	31.8%	58.7%	34.9%	22%	60.2%	80.9%	65.4%
NC(=O)c1cccc(-c2ccc(S(=O)(=O)Nc3ccc4c(c3)N(C(=O)C3CC3)CCC4)cc2)c1	48%	63.7%	70%	38.4%	17.1%	33.7%	7.75% (active)	50.8%	100%	43.6%	76.3%	25.6%	39.1%	46.2%	47.7%	48.8%	18%	26.3%	46.2%	95.5%
C=C(C)[C@@H]1CC[C@]2(C(=O)NCCNCCNC(=O)OC(C)(C)C)CC[C@]3(C)[C@H](CC[C@@H]4[C@@]5(C)CCC(=O)C(C)(C)[C@@H]5CC[C@]43C)[C@@H]12	37.1% [100 µM]	44.2% [100 µM]	73.8% [100 µM]	45.4% [100 µM]	20.6% [100 µM]	8.07% [100 µM] (active)	39.9% [100 µM]	32.1% [100 µM]	52.6% [100 µM]	57.7% [100 µM]	53.5% [100 µM]	38.1% [100 µM]	64.3% [100 µM]	-33.8% [100 µM] (active)	35.9% [100 µM]	49.8% [100 µM]	32% [100 µM]	50.1% [100 µM]	36.9% [100 µM]	54.1% [100 µM]
COc1ccc(C(=O)CSc2nnc(-c3cc(-c4ccccc4)nc4ccccc34)o2)cc1	109%	106%	99.7%	97.5%	106%	113%	102%	98%	106%	122%	110%	103%	96.7%	98.7%	122%	100%	102%	106%	105%	105%
O=C1/C(=C\c2cn(CC(O)CN3CCCCC3)c3ccccc23)c2ccccc2N1c1c(Cl)cccc1Cl (stereo not given)	-47.4% (active)	-73.9% (active)	-90.4% (active)	-91% (active)	-82.7% (active)	-87.4% (active)	-77.5% (active)	-90.4% (active)	-72.6% (active)	-99.1% (active)	-99.8% (active)	-35.6% (active)	-65.9% (active)	-81.6% (active)	-87.6% (active)	-76.8% (active)	-82.7% (active)	-82.4% (active)	-98.1% (active)	-81.1% (active)
